# Laboratory results as given in PubChem BioAssay (NCATS).
# Values joined by “and” are separate entries in the source; they are usually repeats but may differ in a detail not shown here. Equal values may be shown once. Results filed as inconclusive are left out. Entries that show only a call come without a potency. Active and inactive are the calls of the source. Unless noted, calls follow the shape of the dose curve; as a rule, active = well fitted curve in the direction sought with a large enough effect; inconclusive = small, poorly fitted or top-dose-only effect, or another doubt; inactive = no such curve, though single readings can be large; an effect the other way counts as inactive or inconclusive.
# What was measured:
# [1] = molecular target: Cytochrome P450 3A4 (Homo sapiens) (UniProt P08684); experiment: qHTS Assay for Inhibitors and Substrates of Cytochrome P450 3A4 (AID 884); settings: recombinant CYP3A4, Luciferin-PPXE luminescence; series mostly up to 57.1 µM; also: nearly all actives have a fitted effect of over 50% in size; also: potency is read from the fitted curve at half-maximal effect
# Sequence of Cytochrome P450 3A4 (Homo sapiens) (P08684 whole entry, looked up): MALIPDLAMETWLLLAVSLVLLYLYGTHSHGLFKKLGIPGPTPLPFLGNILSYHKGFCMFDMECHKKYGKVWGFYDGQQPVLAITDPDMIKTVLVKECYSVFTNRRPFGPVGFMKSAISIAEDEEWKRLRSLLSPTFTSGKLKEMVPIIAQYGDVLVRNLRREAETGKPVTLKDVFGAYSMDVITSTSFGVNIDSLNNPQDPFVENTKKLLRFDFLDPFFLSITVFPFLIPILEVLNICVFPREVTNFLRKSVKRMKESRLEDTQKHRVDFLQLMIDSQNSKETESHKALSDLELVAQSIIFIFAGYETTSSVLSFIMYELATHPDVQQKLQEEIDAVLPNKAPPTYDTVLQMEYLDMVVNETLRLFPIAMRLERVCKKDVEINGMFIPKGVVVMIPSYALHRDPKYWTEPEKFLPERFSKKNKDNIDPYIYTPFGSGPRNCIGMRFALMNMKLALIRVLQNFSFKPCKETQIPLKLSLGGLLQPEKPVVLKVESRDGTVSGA
# Procedure, shortened: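 Luminescent readout of luciferin produced by CYP3A4 (20 nM) dealkylation of Luciferin-PPXE, 25 uM (its KM). NADPH-driven reaction ran 60 min at RT after 10 min compound preincubation; data scaled to 57 uM ketoconazole as 100% inhibition.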
# [2] = qHTS Assay for Lipid Storage Modulators (AID 1519; calls by dose curve); settings: Drosophila S3 cells, BODIPY lipid droplet/cell ratio, laser cytometry, cells loaded with oleic acid; for activity change, negative = inhibition: at 57.5 µM (top of the series)
# Procedure, shortened: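 Cells seeded at 5,000 per well were treated with compounds over a concentration series and loaded with oleic acid (400 uM, as added). Lipid droplet fluorescence (488 nm excitation, 500-530 nm channel) was read by laser-scanning cytometry and normalized to 20 uM Triacsin C.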
# [3] = molecular target: Ubiquitin carboxyl-terminal hydrolase 1 (Homo sapiens) (UniProt O94782); experiment: Inhibitors of USP1/UAF1: Pilot qHTS (AID 504865); settings: purified USP1/UAF1, Ub-rhodamine cleavage fluorescence; series mostly up to 114 µM;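 also: rhodamine fluorescence freed from ubiquitin-rhodamine substrate followed over time; top concentration of the series differs between compounds; nearly all actives have a fitted effect of over 35% in size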
# Sequence of Ubiquitin carboxyl-terminal hydrolase 1 (Homo sapiens) (O94782 whole entry, looked up): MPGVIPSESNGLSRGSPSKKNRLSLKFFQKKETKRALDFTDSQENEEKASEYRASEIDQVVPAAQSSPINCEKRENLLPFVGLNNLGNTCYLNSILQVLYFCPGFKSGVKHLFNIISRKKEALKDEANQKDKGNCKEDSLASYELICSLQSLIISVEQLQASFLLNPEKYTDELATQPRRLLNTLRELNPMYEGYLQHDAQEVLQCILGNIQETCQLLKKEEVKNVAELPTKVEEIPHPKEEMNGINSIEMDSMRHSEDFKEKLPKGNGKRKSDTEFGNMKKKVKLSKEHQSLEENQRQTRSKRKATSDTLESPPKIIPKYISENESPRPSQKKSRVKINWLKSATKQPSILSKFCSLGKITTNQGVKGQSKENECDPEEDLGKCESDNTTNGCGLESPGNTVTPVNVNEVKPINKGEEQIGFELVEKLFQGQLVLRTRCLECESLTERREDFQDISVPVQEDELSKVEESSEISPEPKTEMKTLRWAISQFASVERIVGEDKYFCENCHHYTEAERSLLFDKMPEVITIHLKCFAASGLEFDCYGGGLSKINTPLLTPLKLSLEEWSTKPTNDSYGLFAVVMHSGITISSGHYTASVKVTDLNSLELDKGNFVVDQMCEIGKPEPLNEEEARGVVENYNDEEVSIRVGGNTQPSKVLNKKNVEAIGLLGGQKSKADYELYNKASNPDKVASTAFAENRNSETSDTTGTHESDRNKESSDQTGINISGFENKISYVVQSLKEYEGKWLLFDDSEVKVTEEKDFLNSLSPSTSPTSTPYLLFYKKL
# Procedure, shortened: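 1nM USP1/UAF1 + cpd, 15 min RT; start w/ Ub-Rho 150nM final; kinetic FL 480/540 nm, 6 reads q60 s. Buffer 50mM HEPES pH 7.8, 0.5mM EDTA, 1mM TCEP, 0.01% Tween-20, 0.1 mg/ml BSA.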
# [4] = molecular target: DNA dC->dU-editing enzyme APOBEC-3G (Homo sapiens) (UniProt Q9HC16); experiment: qHTS for inhibitors of Vif-A3G interactions: Validation (AID 588379); settings: Vif-A3G protein interaction assay; series mostly up to 46.1 µM
# Sequence of DNA dC->dU-editing enzyme APOBEC-3G (Homo sapiens) (Q9HC16 whole entry, looked up): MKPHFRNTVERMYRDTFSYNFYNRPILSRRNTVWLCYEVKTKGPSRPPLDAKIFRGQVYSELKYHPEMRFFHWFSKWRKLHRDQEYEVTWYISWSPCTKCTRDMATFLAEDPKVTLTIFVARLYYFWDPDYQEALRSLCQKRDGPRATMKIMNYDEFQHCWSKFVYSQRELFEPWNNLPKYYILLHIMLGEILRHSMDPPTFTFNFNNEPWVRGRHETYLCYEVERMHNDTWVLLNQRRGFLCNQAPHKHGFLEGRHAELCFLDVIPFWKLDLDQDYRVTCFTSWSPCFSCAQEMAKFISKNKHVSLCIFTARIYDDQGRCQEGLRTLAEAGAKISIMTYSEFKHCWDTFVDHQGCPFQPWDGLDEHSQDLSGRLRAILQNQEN
# Procedure, shortened: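 Yellow fluorescence (Ex 488, Em 500-530) of Vif-coexpressing HeLa A3G-eYFP cells, scanned by Acumen cytometer, reports blocked A3G degradation. Cells plated at 700/well overnight at 37 deg C before compound addition, then a further overnight compound incubation at 37 deg C.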
# [5] = molecular target: Cytochrome P450 3A4 (Homo sapiens) (UniProt P08684); experiment: qHTS Assay for Activators of Cytochrome P450 3A4 (AID 885); settings: recombinant CYP3A4, Luciferin-PPXE luminescence, 60 min; series mostly up to 57.1 µM; also: nearly all actives have a fitted effect of over 65% in size; also: potency is read from the fitted curve at half-maximal effect
# Procedure, shortened: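 Human CYP3A4 dealkylates Luciferin-PPXE to luciferin, which luciferase detection converts to light. Substrate was at its KM (25uM), buffer 200mM KPO4, reaction 60 min at RT.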
# [6] = Confirmation and Secondary Assay for Modulators of Hemoglobin Beta Chain Splicing at IVS2 654 locus (AID 910); settings: HeLa EGFP-654 splicing reporter, GFP fluorescence, 48 h; series mostly up to 46.1 µM;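 also: HeLa cells stably carrying EGFP split by mutant beta-globin IVS2-654 intron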
# Procedure, shortened: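 HeLa cells stably expressing EGFP interrupted by β-globin IVS2-654 intron, seeded overnight in Opti-MEM/2% FCS, then treated 2 days at 37 °C. Restored splicing read as total peak GFP intensity per well by laser scanning cytometry (488 nm excitation, 500–520 nm emission); 500 nM antisense PNA as control.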
# [7] = Confirmation and Secondary Assay for Modulators of Hemoglobin Beta Chain Splicing at IVS2 705 locus (AID 930); settings: HeLa EGFP-705 splicing reporter, GFP fluorescence, 48 h; series mostly up to 46.1 µM;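 also: HeLa cells stably expressing the EGFP-705 splicing reporter; GFP fluorescence per well restored by corrected splicing of the IVS2-705 intron in EGFP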
# Procedure, shortened: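 HeLa cells stably carrying EGFP interrupted by mutant beta-globin intron 2 (IVS2-705) treated 2 days at 37C with compound; 500 nM antisense PNA as control. Correct splicing read as total peak GFP intensity per well by laser-scanning cytometry.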
# [8] = molecular target: Luciferin 4-monooxygenase (Photinus pyralis) (UniProt P08659); experiment: Biochemical firefly luciferase enzyme assay for NPC (AID 624030);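 also: purified P. pyralis luciferase at 10 nM with luciferin and ATP substrate; nearly all actives have a fitted effect of over 70% in size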; settings: purified P. pyralis luciferase, luminescence, 5 min; series mostly up to 24.9 µM
# Sequence of Luciferin 4-monooxygenase (Photinus pyralis) (P08659 whole entry, looked up): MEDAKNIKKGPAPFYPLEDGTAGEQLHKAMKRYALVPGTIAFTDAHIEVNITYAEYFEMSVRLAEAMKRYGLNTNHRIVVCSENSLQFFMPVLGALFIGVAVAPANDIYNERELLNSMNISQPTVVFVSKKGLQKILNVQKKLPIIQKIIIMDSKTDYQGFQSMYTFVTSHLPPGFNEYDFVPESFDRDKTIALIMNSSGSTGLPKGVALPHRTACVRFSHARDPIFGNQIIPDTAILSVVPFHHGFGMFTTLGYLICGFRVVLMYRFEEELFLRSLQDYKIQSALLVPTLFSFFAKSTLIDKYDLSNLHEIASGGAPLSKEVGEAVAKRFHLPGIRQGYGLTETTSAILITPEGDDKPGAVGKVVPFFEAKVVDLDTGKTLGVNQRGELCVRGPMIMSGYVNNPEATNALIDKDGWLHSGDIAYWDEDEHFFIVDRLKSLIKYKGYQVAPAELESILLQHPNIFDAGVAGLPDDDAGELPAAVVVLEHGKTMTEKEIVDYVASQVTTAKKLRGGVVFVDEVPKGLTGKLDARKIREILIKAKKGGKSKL
# Procedure, shortened: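 Purified P. pyralis luciferase at 10 nM in 50 mM Tris Acetate (final), luminescence read within 5 minutes of enzyme addition to compounds. Activity normalised to PTC124 versus DMSO; concentration-response curves classed by r2, magnitude and activity.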
# [9] = measured here: cell count channel max response
# [10] = measured here: lipid channel max response
SMILES,Potency [1],"activity change, negative = inhibition [2]","max response [2, 9]","max response [2, 10]",Potency [3],outcome [4],Potency [5],Potency [6],Potency [7],Potency [8]
CC1=C(C2=C(C)C(C(C)C)C3=C(C(=O)C(O)C3O)C2O)C(O)C2=C(C(O)C(O)C2=O)C1C(C)C (stereo not drawn),inactive,1.34% (inactive),12.4%,12.8%,inactive,inactive,,,,
COc1ccc(-c2c(O)c3c(OC)c4c(cc3oc2=O)OC(C)(C)C=C4)cc1,6.31 µM (active),-13.4% (inactive),-5.03%,-5.79%,inactive,,inactive,inactive,inactive,
COC(=O)CC1C(C)(C)C(OC(C)=O)C2CC3C4CC(=O)OC(c5ccoc5)[C@]4(C)CCC3[C@@]1(C)C2=O (stereo partly drawn),0.631 µM (active),-20.8% (inactive),1.85%,-17.5%,inactive,,inactive,inactive,inactive,
NCC1O[C@@H](O[C@@H]2C(O)[C@H](O[C@H]3OC(CO)C(O)C(N)C3O)[C@@H](N)C[C@H]2N)C(N)C(O)C1O (stereo partly drawn),inactive,5.31% (inactive),20.8%,32.5%,inactive,,,inactive,inactive,inactive
CC(=O)OC/C=C(\C)CC/C=C(\C)CC/C=C(\C)CC/C=C(\C)CC/C=C(\C)CC/C=C(\C)CC/C=C(\C)CC/C=C(\C)CCC=C(C)C,inactive,1.76% (inactive),7.11%,8.78%,inactive,,,inactive,,
CC(C)(O)CCC(O)[C@@](C)(O)C1CC[C@]2(O)C3=CC(=O)C4CC(O)C(O)C[C@]4(C)C3CC[C@]12C (stereo partly drawn),inactive,2.72% (inactive),-2.83%,0.37%,inactive,,,inactive,,
CC1C(O)CC2C(C(=O)O)=CO[C@@H](O[C@H]3OC(CO)C(O)C(O)C3O)C21 (stereo partly drawn),inactive,4.54% (inactive),10.9%,15.2%,inactive,,,inactive,,
C=CCSCC=C,inactive,6.16% (inactive),-10.4%,-1.96%,inactive,,,inactive,,
CC(=O)Oc1cc(-c2coc3cc(OC(C)=O)c(OC(C)=O)c(OC(C)=O)c3c2=O)cc(OC(C)=O)c1OC(C)=O,inactive,13.7% (inactive),12.1%,28.6%,inactive,,,inactive,,
CC(=O)OCC1OC(n2cnc3c(Cl)nc(Cl)nc32)C(OC(C)=O)C1OC(C)=O (stereo not drawn),inactive,-4.18% (inactive),15.8%,12.7%,inactive,,,inactive,,
CC1(C)C(=O)CC[C@@]2(C)C1CC(O)[C@@]1(C)C3=CC(=O)OC(c4ccoc4)[C@]3(C)CCC21 (stereo partly drawn),15.8 µM (active),11% (inactive),13.9%,28.4%,inactive,,inactive,inactive,inactive,
COc1ccc2c(c1)[C@]1(C)CCC(=O)C[C@H]1CC2,3.16 µM (active),8.23% (inactive),-1.73%,6.33%,inactive,,inactive,inactive,inactive,
CC1(C)CC2/C(CO)=C/C=C/[C@](C)(O)CC[C@]21O (stereo partly drawn),15.8 µM (active),4.24% (inactive),22.8%,29.9%,inactive,,inactive,inactive,inactive,
Nc1ncnc2[nH]c(=O)[nH]c12,inactive,4.6% (inactive),1.75%,6.43%,inactive,,,inactive,,
CC(=O)/C=C\C1[C@]2(C)CCCC(C)(C)C2CC[C@@]1(C)O (stereo partly drawn),inactive,3.07% (inactive),-10.9%,-8.32%,inactive,,,inactive,,
CC(=O)OC1CC(OC(C)=O)[C@]2(C)C(CC(OC(C)=O)[C@]3(C)C2CC[C@@]2(C)C(c4ccoc4)OC(=O)C4O[C@]432)C1(C)C (stereo partly drawn),1.26 µM (active),0.867% (inactive),-4.64%,-0.493%,inactive,,inactive,inactive,inactive,
O=C1CC(c2ccc(O)c(O)c2)Oc2cc(O)cc(O)c21 (stereo not drawn),39.8 µM (active),17.7% (inactive),-10.3%,9.21%,inactive,,inactive,inactive,inactive,
CC1(C)OC2C[C@](O)(C(N)=O)C[C@H](O)[C@H]2O1 (stereo partly drawn),inactive,3.65% (inactive),15.6%,23.7%,inactive,,,inactive,,
COc1ccc2c(c1)OCC(Cc1ccc(OC)c(OC)c1)C2O (stereo not drawn),7.94 µM (active) and 12.6 µM (active),6.38% (inactive),8.42%,15.9%,inactive,,inactive,inactive,inactive,
CC1(C)SC2C(NC(=O)C(NC(=O)N3CCNC3=O)c3ccccc3)C(=O)N2C1C(=O)O (stereo not drawn),inactive,8.06% (inactive),17.4%,28.9%,inactive,,,inactive,,
CCCc1cc(OC)c2c(c1)OCO2,7.94 µM (active),11.5% (inactive),-8.72%,1.71%,inactive,,inactive,inactive,inactive,
COc1ccc(C2CC(=O)c3c(O)cc(O)cc3O2)cc1O (stereo not drawn),15.8 µM (active),3.83% (inactive),3.05%,6.13%,inactive,,inactive,inactive,inactive,
COC1(C)CCC2OC2(C)CCC2C1CC2(C)C (stereo not drawn),10 µM (active),4.15% (inactive),6.3%,11.9%,inactive,,inactive,inactive,inactive,
CC(=O)OC1C=C[C@]2(C)C(CC(OC(C)=O)[C@@]3(C)C4=CC(=O)OC(c5ccoc5)[C@]4(C)CCC23)C1(C)C (stereo partly drawn),inactive,-0.882% (inactive),-3.66%,1.1%,inactive,,12.6 µM (active),inactive,inactive,
Cc1cc(O)cc(O)c1C(=O)O,25.1 µM (active),4.63% (inactive),10.6%,18.2%,inactive,,inactive,inactive,inactive,
